# PubChem BioAssay (NCATS)
# Where “and” joins values, the source holds several entries; their conditions need not be identical. Equal values may be shown once. Inconclusive results are not listed. Some compounds were tested as several samples or in several runs, with calls that do not always agree. Values without a mark were called inactive. Calls of active or inactive are those of the source. Unless noted, the call rests on the fitted dose curve; in most records, active means well fitted curve in the direction sought with a large enough effect; inconclusive means small, poorly fitted or top-dose-only effect, or another doubt; inactive means no such curve, though single readings can be large; an effect the other way counts as inactive or inconclusive.
# Tests used:
# [1] = target: Cellular tumor antigen p53 (Homo sapiens) (UniProt P04637); assay: Primary qHTS for small molecule compounds that upregulate eGFP-tagged delta133p53alpha (in N-terminal) cells. (AID 2060322); conditions: NCI-H358 eGFP-delta133p53alpha fluorescence, 24 h; activation: active compounds read high; further: nearly all actives have a fitted effect of over 75% in size; further: potency means the concentration at half of the fitted maximal effect;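 on activation: 0% = DMSO vehicle and 100% = reference activator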
# In short: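 NCI-H358 cells pre-induced 24 h with 10 ng/ml doxycycline to express N-terminal eGFP-delta133p53alpha, then dosed 24 h at 37C without doxycycline; fixed, Hoechst-stained, GFP intensity by laser scanning cytometry, normalized to DMSO (0%) and 57.5 uM 5-azacytidine (100%).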
# [2] = target: Aldehyde dehydrogenase, mitochondrial (Homo sapiens) (UniProt P05091); assay: qHTS for Inhibitors of the Aldehyde Dehydrogenase Family (ALDH2) Validation screens (AID 2061302; active means well fitted inhibition curve with a large enough effect; title and protocol of this record describe different tests;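 further: plate controls were DMSO vehicle for no effect and maximal DPI positive control response for full effect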); conditions: ALDH inhibition qHTS; series mostly up to 42.6 µM
# [3] = target: Retinaldehyde dehydrogenase 3 (Homo sapiens) (UniProt P47895); assay: qHTS for Inhibitors of the Aldehyde Dehydrogenase Family (ALDH1A3) Validation screen (AID 2061312); conditions: ALDH1A3 enzyme inhibition qHTS validation, fluorescence; series mostly up to 84.7 µM; further: on the % scale 0 is the no-effect control and ±100 the full control effect; nearly all actives have a fitted effect of over 45% in size
# [4] = target: Cellular tumor antigen p53 (Homo sapiens) (UniProt P04637); assay: Primary qHTS for small molecule compounds that upregulate eGFP-tagged delta133p53alpha (in C-terminal) cells. (AID 2060324); conditions: NCI-H358 delta133p53alpha-eGFP (C-terminal tag), GFP fluorescence imaging, 24 h; series mostly up to 57.5 µM; further: potency means the concentration at half of the fitted maximal effect
# In short: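 In this qHTS, GFP-tagged delta133p53alpha levels are measured in fixed NCI-H358 cells after 24 h compound exposure at 37 °C. The cells are pre-induced with 100 ng/ml doxycycline, and signal is normalized to DMSO-treated wells as 0%.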
# [5] = BET inhibitor-based combinations targeting novel dependencies in MECOM-rearranged (r) AML: SET-2 cell line (AID 2202231); conditions: SET-2 AML cells viability, CellTiter-Glo luminescence, 48 h; viability: active compounds read low, concentration not given here;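 further: plate controls were DMSO treated cells for no effect and wells without cells for full effect; nearly all actives have a fitted effect of over 35% in size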
# In short: (§1)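 A 48 hr incubation preceded viability reading by CellTiter-Glo, with 15 min room-temperature development. Dose series had 11 points; normalization used DMSO and empty wells; AUC was computed and mean-centered per line as Z-AUC.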
# [6] = BET inhibitor-based combinations targeting novel dependencies in MECOM-rearranged (r) AML: OCI-AML3 cell line (AID 2202232); conditions: CellTiter-Glo luminescence, 48 h; Potency: OCI-AML3 viability; series mostly up to 46 µM;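 further: plate controls were DMSO vehicle wells for no effect and wells without cells for full effect; nearly all actives have a fitted effect of over 35% in size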
# In short: as §1
# [7] = BET inhibitor-based combinations targeting novel dependencies in MECOM-rearranged (r) AML: MV-4-11 cell line (AID 2202233); conditions: MV-4-11 AML viability, CellTiter-Glo luminescence, 48 h; series mostly up to 46 µM;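 further: plate controls were DMSO for no effect and blank wells for full effect; nearly all actives have a fitted effect of over 45% in size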
# In short: (§2)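 Each compound is tested in an 11-point concentration series against 500 seeded cells/well for 48 hr. The luminescent viability signal is normalized to DMSO and blank wells, then reduced to AUC and a cell-line-centred Z-AUC.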
# [8] = BET inhibitor-based combinations targeting novel dependencies in MECOM-rearranged (r) AML: HNT-34 cell line (AID 2202234); conditions: HNT-34 AML viability, CellTiter-Glo luminescence, 48 h; series mostly up to 46 µM;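 further: plate controls were vehicle wells for no effect and cell-free wells for full effect; nearly all actives have a fitted effect of over 35% in size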
# In short: as §2
# [9] = BET inhibitor-based combinations targeting novel dependencies in MECOM-rearranged (r) AML: UCSD-AML1 cell line (AID 2202235); conditions: UCSD-AML1 AML cells viability, CellTiter-Glo, 48 h; series mostly up to 46 µM;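 further: plate controls were DMSO vehicle wells for no effect and blank wells for full effect; nearly all actives have a fitted effect of over 40% in size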
# In short: as §2
# [10] = BET inhibitor-based combinations targeting novel dependencies in MECOM-rearranged (r) AML: AML-191 cell line (AID 2202236;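 further: plate controls were vehicle wells for no effect and wells without cells for full effect; nearly all actives have a fitted effect of over 35% in size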); conditions: AML-191 viability, CellTiter-Glo luminescence, 48 h; series mostly up to 46 µM
# In short: as §1
# [11] = BET inhibitor-based combinations targeting novel dependencies in MECOM-rearranged (r) AML: AML-194 cell line (AID 2202237;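 further: plate controls were vehicle wells for no effect and wells without cells for full effect; nearly all actives have a fitted effect of over 40% in size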); conditions: AML-194 (MECOM-r AML) viability, CellTiter-Glo, 48 h; series mostly up to 46 µM
# In short: as §1
# [12] = target: Aldehyde dehydrogenase, mitochondrial (Homo sapiens) (UniProt P05091); assay: qHTS for Inhibitors of the Aldehyde Dehydrogenase Family (ALDH2) Primary screen (AID 2061308); conditions: ALDH2 enzyme inhibition qHTS, 1536-well; series mostly up to 56 µM;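 further: plate controls were vehicle for no effect and reference inhibitor for full effect; nearly all actives have a fitted effect of over 55% in size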
# [13] = target: Retinaldehyde dehydrogenase 3 (Homo sapiens) (UniProt P47895); assay: qHTS for Inhibitors of the Aldehyde Dehydrogenase Family (ALDH1A3) Primary screen (AID 2061315); conditions: ALDH inhibition qHTS; series mostly up to 56 µM;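 further: plate controls were DMSO vehicle for no effect and reference inhibitor for full effect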
# Cellular tumor antigen p53 (Homo sapiens), sequence (P04637 whole entry, looked up): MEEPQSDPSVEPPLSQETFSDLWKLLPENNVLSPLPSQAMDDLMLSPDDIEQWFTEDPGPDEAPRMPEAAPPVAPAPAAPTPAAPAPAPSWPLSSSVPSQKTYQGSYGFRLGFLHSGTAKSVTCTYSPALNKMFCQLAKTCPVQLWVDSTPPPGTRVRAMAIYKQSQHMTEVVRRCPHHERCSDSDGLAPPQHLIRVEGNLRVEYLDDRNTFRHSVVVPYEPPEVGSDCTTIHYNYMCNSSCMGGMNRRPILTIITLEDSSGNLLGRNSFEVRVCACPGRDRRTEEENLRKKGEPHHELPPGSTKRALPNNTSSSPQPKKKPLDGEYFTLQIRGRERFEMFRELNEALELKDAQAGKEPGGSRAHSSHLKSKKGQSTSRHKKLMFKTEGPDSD
compound,measurement,setting,value
CCCCCCCCCCCCCCCC(=O)O,activation,[1],-13.4%
CC1(C)OC(=O)Nc2ccc(Br)cc21,activation,[1],3.95%
COC(=O)C1=CO[C@@H](O)[C@@H]2C(CO)=CC[C@@H]12,activation,[1],4.38%
CCCCCCCCCCCCOCCOCCOCCOCCOCCOCCOCCOCCOCCO,activation,[1],6.21%
CO[C@@H]1[C@@H](O[C@@H]2O[C@H](C)[C@@H](O[C@H]3C[C@@](C)(O)[C@@H](O)[C@H](C)O3)[C@H](N(C)C)[C@H]2O)[C@@H](CC=O)C[C@@H](C)[C@@H](O[C@@H]2CC[C@H](N(C)C)[C@@H](C)O2)/C=C/C=C/C[C@@H](C)OC(=O)C[C@H]1OC(C)=O,activation,[1],-19.8%
O=C(Nc1ccc(Cl)c(Cl)c1)C1CC1,activation,[1],-7.53%
CC1(C)[C@H]2CC[C@]3(C)[C@@H](C(=O)C=C4[C@@H]5C[C@@](C)(C(=O)O)CC[C@]5(C)CC[C@]43C)[C@@]2(C)CC[C@@H]1O,activation,[1],3.97%
CC(C)(c1ccc(O)cc1)c1ccc(O)cc1,activation,[1],-17.5%
C[C@@H](O)[C@H]1C(=O)N2C(C(=O)OCOC(=O)C(C)(C)C)=C(SC3CN(C4=NCCS4)C3)[C@H](C)[C@H]12,activation,[1],-12.3%
CC[N+](CC)(CC)CCOc1ccc(/C=C/c2ccccc2)cc1,activation,[1],-19.2%
CC1(C)O[C@@H]2C[C@H]3[C@@H]4CCC5=CC(=O)CC[C@]5(C)[C@@]4(F)[C@@H](O)C[C@]3(C)[C@]2(C(=O)CCl)O1,activation,[1],-1.67%
COc1cc(-c2ccc(=O)[nH]n2)ccc1OC(F)F,activation,[1],2.51%
OCC(O)C(O)C(O)CO (stereo not given),activation,[1],28.5%
COc1ccc2c3c1OC1C[C@@H](O)C=C[C@@]31CCN(C)C2 (stereo not given in full),activation,[1],8.8%
CO[C@@]1(NC(=O)CSC[C@@H](N)C(=O)O)C(=O)N2C(C(=O)O)=C(CSc3nnnn3C)CS[C@@H]21,activation,[1],13.4%
CC(C)=CCCC(C)=CCCC(C)=CCSc1ccccc1C(=O)O,activation,[1],4.74%
CN/C(=C\[N+](=O)[O-])NCCSCc1csc(CN(C)C)n1,activation,[1],-0.837%
CCCCCC(C)N (stereo not given),activation,[1],28.8%
O=C(O)C1(C(=O)O)CCC1.[NH2-].[NH2-].[Pt+2],activation,[1],0.565%
O=C(c1ccc(F)c(F)c1Nc1ccc(I)cc1F)N1CC(O)([C@H]2CCCCN2)C1,activation,[1],17.1%
CC[N+](C)(CC)CCOC(=O)C(O)(c1ccccc1)C1CCCCC1 (stereo not given),activation,[1],-16.7%
CCCC(CCC)(C(=O)OCC)C(=O)OCC,activation,[1],-3.95%
CC(C)(C)CC(C)(C)c1ccc(O)c(-n2nc3ccccc3n2)c1,activation,[1],-0.565%
O=C(NCCCN1CCOCC1)c1ccc(Cl)cc1,activation,[1],-23.2%
OCCOCCN1CCN(C2=Nc3ccccc3Sc3ccccc32)CC1,activation,[1],7.53%
Cc1ncc(CO)c(CO)c1O,activation,[1],-24.3%
CCOC(=O)C1=C(C)NC(C)=C(C(=O)OCC)C1c1ccccc1/C=C/C(=O)OC(C)(C)C,activation,[1],17.5%
COc1cc(CNC(=O)CCCCC=CC(C)C)ccc1O,activation,[1],-14.9%
Nc1ccc(S(=O)(=O)c2ccc(N)cc2)cc1,activation,[1],7.53%
C[C@@H](O)[C@H]1C(=O)N2C(C(=O)O)=C([C@H]3CCCO3)S[C@H]12,activation,[1],-8.47%
CC(C)OC(=O)OCOP(=O)(CO[C@H](C)Cn1cnc2c(N)ncnc21)OCOC(=O)OC(C)C,activation,[1],-1.51% and -14.1%
CCC(=O)O[C@]1(C(=O)COC)[C@@H](C)C[C@H]2[C@@H]3CCC4=CC(=O)C=C[C@]4(C)C3(F)[C@@H](O)C[C@@]21C (stereo not given in full),activation,[1],-4.18%
Nc1ccc(C(=O)OCC(O)CO)cc1 (stereo not given),activation,[1],6.21%
NC(=O)NS(=O)(=O)c1ccc(N)cc1,activation,[1],7.53%
COC(=O)c1ccccc1C(=O)c1ccc(OCCN2CCCCC2)cc1,activation,[1],-14.1%
CN1CCN(C(=O)C2CCCCC2)CC1,activation,[1],-11.7%
CC(=O)Oc1ccc(C(=C2CCCCC2)c2ccc(OC(C)=O)cc2)cc1,activation,[1],9.6%
CC(O)COc1ccccc1 (stereo not given),activation,[1],-13%
CCCCCCCCCCCCCC(=O)OC(C)C,activation,[1],14.1%
Cc1ccc2c(Br)cc(Br)c(O)c2n1,activation,[1],-18.4%
CN(C)c1ccc(/C=C2\C(=O)Nc3ccccc32)cc1,Potency,[1],43.2 µM (active)
same,activation,[1],-19.4%
same,Potency,[2],inactive
same,Potency,[3],inactive
CCCC(=O)OC[C@@H](OC(=O)CCC)[C@@H](OC(=O)CCC)[C@H](Cn1c2nc(=O)[nH]c(=O)c-2nc2cc(C)c(C)cc21)OC(=O)CCC,activation,[1],-33.3%
COc1ccc(O)cc1,activation,[1],1.69%
COC(=O)C1=C(C)NC(C)=C(C(=O)OCCc2ccc(N3CCN(C(c4ccccc4)c4ccccc4)CC3)cc2)C1c1cccc([N+](=O)[O-])c1 (stereo not given),activation,[1],-15.9%
CCCCCN(CCCOC)C(=O)C(CCC(=O)O)NC(=O)c1ccc(Cl)c(Cl)c1 (stereo not given),activation,[1],-18.6%
CCN1/C(=C/C=C/c2sc3ccccc3[n+]2CC)Sc2ccccc21,Potency,[1],16.9 µM (active)
CCC1NC(=O)c2cc(S(N)(=O)=O)c(Cl)cc2N1 (stereo not given),activation,[1],-21.8%
NC(=O)NO,Potency,[1],30.6 µM (active)
same,activation,[1],-16.4% and -32.9%
same,Potency,[4],inactive
same,Potency,[2],inactive
same,Potency,[3],inactive
same,viability,[5],114%
same,Potency,[6],inactive
same,Potency,[7],inactive
same,Potency,[8],inactive
same,Potency,[9],inactive
same,Potency,[10],inactive
same,Potency,[11],inactive
CCOC(=O)[C@H](CCc1ccccc1)N[C@@H](C)C(=O)N1[C@@H](C(=O)O)C[C@H]2CCC[C@@H]21,activation,[1],0.313%
COC(=O)[C@H]1[C@H]2C[C@@H]3c4[nH]c5cc(OC)ccc5c4CCN3C[C@H]2C[C@@H](OC(=O)c2cc(OC)c(OC)c(OC)c2)[C@@H]1OC,Potency,[1],27.6 µM (active)
same,activation,[1],-18%
same,Potency,[4],26.9 µM (active)
same,Potency,[2],inactive
same,Potency,[12],inactive
same,Potency,[3],inactive
same,Potency,[13],inactive
